The source made the active and inactive calls. How the calls were made is not given here.
target: Botulinum neurotoxin type A (Clostridium botulinum) (UniProt P0DPI0); test: BoNT/A light chain protease inhibitors, biochemical, multiplex microsphere flow cytometry, validation set (AID 588460); details: at 10 µM, hits give high values
Sequence (P0DPI0 whole entry, looked up): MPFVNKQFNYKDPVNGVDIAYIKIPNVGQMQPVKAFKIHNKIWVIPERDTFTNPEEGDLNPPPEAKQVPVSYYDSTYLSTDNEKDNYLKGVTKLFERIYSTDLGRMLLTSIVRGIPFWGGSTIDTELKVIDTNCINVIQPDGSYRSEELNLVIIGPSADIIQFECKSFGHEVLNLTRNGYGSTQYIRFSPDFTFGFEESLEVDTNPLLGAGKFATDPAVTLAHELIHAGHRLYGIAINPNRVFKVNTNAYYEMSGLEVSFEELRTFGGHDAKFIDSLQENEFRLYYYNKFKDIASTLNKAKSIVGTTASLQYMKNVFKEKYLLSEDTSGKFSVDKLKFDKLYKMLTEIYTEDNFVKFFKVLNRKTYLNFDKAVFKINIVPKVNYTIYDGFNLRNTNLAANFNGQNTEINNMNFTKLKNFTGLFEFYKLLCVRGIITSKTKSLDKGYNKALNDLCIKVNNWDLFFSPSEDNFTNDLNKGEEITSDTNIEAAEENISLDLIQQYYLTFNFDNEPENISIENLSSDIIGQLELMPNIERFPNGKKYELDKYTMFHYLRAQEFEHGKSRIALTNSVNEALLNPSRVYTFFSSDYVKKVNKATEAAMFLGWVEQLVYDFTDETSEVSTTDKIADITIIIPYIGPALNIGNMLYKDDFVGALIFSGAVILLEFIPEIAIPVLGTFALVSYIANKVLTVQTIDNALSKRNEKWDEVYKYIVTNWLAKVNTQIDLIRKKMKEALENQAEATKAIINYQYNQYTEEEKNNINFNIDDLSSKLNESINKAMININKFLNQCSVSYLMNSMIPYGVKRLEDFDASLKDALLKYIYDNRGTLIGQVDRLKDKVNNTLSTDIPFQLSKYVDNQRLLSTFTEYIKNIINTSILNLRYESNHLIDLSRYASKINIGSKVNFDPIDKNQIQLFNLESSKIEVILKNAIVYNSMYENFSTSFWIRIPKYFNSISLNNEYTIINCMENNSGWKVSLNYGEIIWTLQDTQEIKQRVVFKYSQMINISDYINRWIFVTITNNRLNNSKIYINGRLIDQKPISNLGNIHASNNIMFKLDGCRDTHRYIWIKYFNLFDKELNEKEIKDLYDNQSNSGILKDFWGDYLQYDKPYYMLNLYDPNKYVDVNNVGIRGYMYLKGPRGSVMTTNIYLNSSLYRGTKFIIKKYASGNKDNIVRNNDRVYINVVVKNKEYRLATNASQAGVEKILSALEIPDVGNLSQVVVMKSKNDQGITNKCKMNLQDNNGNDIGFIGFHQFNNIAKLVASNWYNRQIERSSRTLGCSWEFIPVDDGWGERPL

Row | Compound | inhibition
1 | NC[C@H]1O[C@H](O[C@H]2[C@H](O)[C@@H](O[C@H]3O[C@H](CO)[C@@H](O)[C@H](N)[C@H]3O)[C@H](N)C[C@@H]2N)[C@H](N)C[C@@H]1O | -1.1% (inactive)
2 | CN1CCCN=C1COC(=O)C(O)(c1ccccc1)C1CCCCC1 (configuration not stated) | -0.9% (inactive)
3 | NC(=O)c1cccnc1 | -0.2% (inactive)
4 | CC(C)Cc1ccc(C(C)C(=O)Nc2ccc(O)cc2)cc1 (configuration not stated) | -1.3% (inactive)
5 | CC/C(=C(\c1ccc(O)cc1)c1ccc(OCCN(C)C)cc1)c1ccccc1 | -0.2% (inactive)
6 | CCC(C)NCCOCCOc1ccc(Cl)c2ccccc12 (configuration not stated) | 1.8% (inactive)
7 | COc1cc(C(=O)NCCc2c[nH]c3ccccc23)ccc1OCc1c(C)noc1C | -1.7% (inactive)
8 | CCN(CC)C(=O)N1CCN(C)CC1 | -0.7% (inactive)

target: Lethal factor (Bacillus anthracis) (UniProt P15917); test: Bacillus anthracis lethal factor inhibition, microsphere flow cytometry protease assay, validation at 10 µM (AID 588461); details: multiplex microsphere protease cleavage assay, hits give high values
Sequence (P15917 whole entry, looked up): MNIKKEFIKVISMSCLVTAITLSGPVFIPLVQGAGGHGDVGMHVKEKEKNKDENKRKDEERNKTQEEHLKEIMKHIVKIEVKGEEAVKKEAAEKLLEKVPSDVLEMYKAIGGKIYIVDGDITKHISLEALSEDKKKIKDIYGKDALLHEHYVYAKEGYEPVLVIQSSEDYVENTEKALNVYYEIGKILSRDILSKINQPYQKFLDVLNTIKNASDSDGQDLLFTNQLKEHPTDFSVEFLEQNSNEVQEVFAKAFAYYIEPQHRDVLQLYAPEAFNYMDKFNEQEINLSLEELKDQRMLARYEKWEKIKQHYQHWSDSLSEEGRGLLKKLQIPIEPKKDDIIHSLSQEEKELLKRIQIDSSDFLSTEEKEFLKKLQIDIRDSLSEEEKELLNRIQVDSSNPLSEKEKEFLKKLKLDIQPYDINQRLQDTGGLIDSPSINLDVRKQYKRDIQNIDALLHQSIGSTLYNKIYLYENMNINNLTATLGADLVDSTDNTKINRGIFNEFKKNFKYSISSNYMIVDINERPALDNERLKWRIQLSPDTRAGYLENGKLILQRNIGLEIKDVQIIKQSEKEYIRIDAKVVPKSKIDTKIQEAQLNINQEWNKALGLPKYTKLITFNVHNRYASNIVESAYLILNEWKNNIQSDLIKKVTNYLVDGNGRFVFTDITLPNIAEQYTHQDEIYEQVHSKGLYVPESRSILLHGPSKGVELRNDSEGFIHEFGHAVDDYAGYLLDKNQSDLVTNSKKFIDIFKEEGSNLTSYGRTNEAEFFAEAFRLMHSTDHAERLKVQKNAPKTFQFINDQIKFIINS

Row | Compound | inhibition
9 | NC(N)=N/N=C/c1cccc(Cl)c1Cl | -3.3% (inactive)
10 | O=C(NCCc1c[nH]c2ccccc12)OCCSS(=O)(=O)O | 3.7% (inactive)
11 | COc1ccc2cc[nH]c2c1 | 2.8% (inactive)
12 | c1ccc(Cn2ncc3c(Nc4ccccc4)ncnc32)cc1 | -0.5% (inactive)
13 | O=C(OCCNC(=O)c1ccc2ccccc2n1)c1ccc(F)cc1 | 4.4% (inactive)
14 | NC(N)=NC(N)=Nc1ccc2ccccc2c1 | 1.8% (inactive)
15 | CN1C(=O)NC(c2ccc(O)cc2)C2=C1CN(c1cccc3ccccc13)C2=O (configuration not stated) | -10.8% (inactive)
16 | CC(=O)c1ccc(CCCCCCCCCC(=O)O)s1 | -1% (inactive)
17 | COc1cccc(N2CC34C=CC(O3)C(C(=O)O)C4C2=O)c1 (configuration not stated) | 6% (inactive)
18 | Cc1cc(O)c2/c(=N\N)c(-c3csc(C)n3)coc2c1 | 2.2% (inactive)
19 | CC[N+]1(C)CC2CCC(C)(C1)C2(C)C (configuration not stated) | 11.8% (inactive)
20 | C#CCN(C)CCCOc1ccc(Cl)cc1Cl | -10.6% (inactive)
21 | CNc1nc(N(C)C)nc(N(C)C)n1 | -1.7% (inactive)
22 | CC[n+]1c(C)sc2cc(C)ccc21 | -1.6% (inactive)
23 | Oc1ccc(Cl)cc1Cc1cc(Cl)ccc1O | 7.7% (inactive)
24 | CC(C)CCC1(CCNC(C)c2cccs2)CCOC(C)(C)C1 (configuration not stated) | -5.3% (inactive)
25 | COc1ccc(OC)c(C(=O)c2coc3ccc(O)cc23)c1 | 7% (inactive)
26 | CC(C)C[C@H](NC(=O)NC(C)C)C(=O)O | 2.9% (inactive)
27 | CC(C)CC(NC(=O)c1cccc(Cl)c1)C(=O)O (configuration not stated) | 0.4% (inactive)
28 | Cc1ccc(S(=O)(=O)Oc2ccccc2/C=N/N=C(N)N)cc1 | -7.6% (inactive)

Row | Compound | inhibition
29 | CC(=O)CCc1c(C)c2cccc(C)c2[nH]c1=O | -3.4% (inactive)
30 | CN1CCCC(OC(=O)c2ccc3c(c2)OCCO3)C1 (configuration not stated) | -2.2% (inactive)
31 | NNC(=O)c1ccncc1 | 5.3% (inactive)
32 | CC(=O)N(C(C)=O)c1nc2nc(C)cc(C)n2n1 | 1.4% (inactive)
33 | O=c1ccn([C@@H]2O[C@H](CO)[C@@H](O)[C@H]2O)c(=O)[nH]1 | 1.9% (inactive)
34 | CCN1CCN(C(=S)c2ccc(OC)cc2)CC1 | 11.9% (inactive)
35 | Cc1ccc(C(=O)NC(=S)NCCCN2CCOCC2)cc1 | 6.1% (inactive)
36 | NCCc1cnc[nH]1 | 3.7% (inactive)
37 | O=C1Cc2ccccc2C(c2ccccc2)N1 (configuration not stated) | -3.1% (inactive)
38 | CC(CCc1ccccc1)NCC(O)c1ccc(O)c(C(N)=O)c1 (configuration not stated) | 0.1% (inactive)
39 | COC(=O)c1ccc(COc2ccc3c(C)c(C)c(=O)oc3c2C)o1 | 0.2% (inactive)
40 | NC[C@H]1O[C@H](O[C@H]2[C@H](O)[C@@H](O[C@H]3O[C@H](CO)[C@@H](O)[C@H](N)[C@H]3O)[C@H](N)C[C@@H]2N)[C@H](N)C[C@@H]1O | -1.8% (inactive)
41 | CN1CCCN=C1COC(=O)C(O)(c1ccccc1)C1CCCCC1 (configuration not stated) | -4.7% (inactive)
42 | NC(=O)c1cccnc1 | 3% (inactive)
43 | CC(C)Cc1ccc(C(C)C(=O)Nc2ccc(O)cc2)cc1 (configuration not stated) | -6.8% (inactive)
44 | CC/C(=C(\c1ccc(O)cc1)c1ccc(OCCN(C)C)cc1)c1ccccc1 | -2.3% (inactive)
45 | CCC(C)NCCOCCOc1ccc(Cl)c2ccccc12 (configuration not stated) | -6.5% (inactive)
46 | COc1cc(C(=O)NCCc2c[nH]c3ccccc23)ccc1OCc1c(C)noc1C | 0.2% (inactive)
47 | CCN(CC)C(=O)N1CCN(C)CC1 | 4.2% (inactive)

Reference: PubChem BioAssay
